From the supplement of paper PMC8975748
Where a name gives a salt, the structure may show the parent alone. ± gives the standard deviation of the averaged measurements.

Key:
[1] = test system: Saccharomyces cerevisiae BY4741 SeMeCo community; experiment: mean cell size (pixel area) (pixels); higher = larger cells; details: 10 µM; 24 h; SM minimal medium
How it was run: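 The test system was a fluorescent Saccharomyces cerevisiae BY4741 community with four plasmids, each restoring one auxotrophy and carrying a fluorescent marker. Cells were grown for 24 h in SM medium with drug at a final 10 µM in 384-well plates, then fixed with paraformaldehyde and imaged by automated confocal microscopy for Harmony analysis of mean cell pixel area per well. Values represent the average of 3 replicates. Same SeMeCo high-content imaging drug screen: Selleck FDA-approved drugs at 10 µM, 24 h in SM medium, 384-well plates, 3 replicates.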

[2] = test system: Saccharomyces cerevisiae BY4741 SeMeCo community; experiment: z-score of prototroph abundance vs DMSO median; higher = larger share of this subpopulation than in DMSO controls; details: 10 µM; 24 h; SM minimal medium; subpopulation (auxotrophy): Prototroph
How it was run: (§1)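 Scoring was based on each subpopulation's abundance, expressed as a z-score against the vehicle-well median. A Saccharomyces cerevisiae BY4741 community with four plasmids, each restoring one auxotrophy and encoding a distinct fluorescent protein, was pre-grown overnight to OD600 1.0, diluted to 0.3, and added at 70 µl to 384-well plates acoustically predosed with library drugs (10 µM final). It then grew 24 h in minimal SM medium before paraformaldehyde fixation and automated confocal microscopy, with single-auxotroph fluorescent strains setting thresholds and autofluorescence correction.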

[3] = test system: Saccharomyces cerevisiae BY4741 SeMeCo community; experiment: z-score of subpopulation abundance vs DMSO median, subpopulation auxotrophic for L; higher = larger share of this subpopulation than in DMSO controls; details: 10 µM; 24 h; SM minimal medium; subpopulation (auxotrophy): L
How it was run: as §1

[4] = test system: Saccharomyces cerevisiae BY4741 SeMeCo community; experiment: z-score of subpopulation abundance vs DMSO median, subpopulation auxotrophic for H; higher = larger share of this subpopulation than in DMSO controls; details: 10 µM; 24 h; SM minimal medium; subpopulation (auxotrophy): H
How it was run: as §1

[5] = test system: Saccharomyces cerevisiae BY4741 SeMeCo community; experiment: z-score of subpopulation abundance vs DMSO median, subpopulation auxotrophic for LM; higher = larger share of this subpopulation than in DMSO controls; details: 10 µM; 24 h; SM minimal medium; subpopulation (auxotrophy): LM
How it was run: as §1

[6] = test system: Saccharomyces cerevisiae BY4741 SeMeCo community; experiment: z-score of subpopulation abundance vs DMSO median, subpopulation auxotrophic for HM; higher = larger share of this subpopulation than in DMSO controls; details: 10 µM; 24 h; SM minimal medium; subpopulation (auxotrophy): HM
How it was run: as §1

[7] = test system: Saccharomyces cerevisiae BY4741 SeMeCo community; experiment: z-score of subpopulation abundance vs DMSO median, subpopulation auxotrophic for UM; higher = larger share of this subpopulation than in DMSO controls; details: 10 µM; 24 h; SM minimal medium; subpopulation (auxotrophy): UM
How it was run: as §1

[8] = test system: Saccharomyces cerevisiae BY4741 SeMeCo community; experiment: z-score of subpopulation abundance vs DMSO median, subpopulation auxotrophic for HLU; higher = larger share of this subpopulation than in DMSO controls; details: 10 µM; 24 h; SM minimal medium; subpopulation (auxotrophy): HLU
How it was run: as §1

[9] = test system: Saccharomyces cerevisiae BY4741 SeMeCo community; experiment: z-score of subpopulation abundance vs DMSO median, subpopulation auxotrophic for HLM; higher = larger share of this subpopulation than in DMSO controls; details: 10 µM; 24 h; SM minimal medium; subpopulation (auxotrophy): HLM
How it was run: as §1

[10] = test system: Saccharomyces cerevisiae BY4741 SeMeCo community; experiment: z-score of subpopulation abundance vs DMSO median, subpopulation auxotrophic for HUM; higher = larger share of this subpopulation than in DMSO controls; details: 10 µM; 24 h; SM minimal medium; subpopulation (auxotrophy): HUM
How it was run: as §1

[11] = test system: Saccharomyces cerevisiae BY4741 SeMeCo community; experiment: z-score of subpopulation abundance vs DMSO median, subpopulation auxotrophic for LUM; higher = larger share of this subpopulation than in DMSO controls; details: 10 µM; 24 h; SM minimal medium; subpopulation (auxotrophy): LUM
How it was run: as §1

[12] = test system: Saccharomyces cerevisiae BY4741 SeMeCo community; experiment: z-score of subpopulation abundance vs DMSO median, subpopulation auxotrophic for HLUM; higher = larger share of this subpopulation than in DMSO controls; details: 10 µM; 24 h; SM minimal medium; subpopulation (auxotrophy): HLUM
How it was run: as §1

[13] = test system: Saccharomyces cerevisiae BY4741 SeMeCo community; experiment: z-score of subpopulation abundance vs DMSO median, subpopulation auxotrophic for U; higher = larger share of this subpopulation than in DMSO controls; details: 10 µM; 24 h; SM minimal medium; subpopulation (auxotrophy): U
How it was run: as §1

[14] = test system: Saccharomyces cerevisiae BY4741 SeMeCo community; experiment: z-score of subpopulation abundance vs DMSO median, subpopulation auxotrophic for LU; higher = larger share of this subpopulation than in DMSO controls; details: 10 µM; 24 h; SM minimal medium; subpopulation (auxotrophy): LU
How it was run: as §1

[15] = test system: Saccharomyces cerevisiae BY4741 SeMeCo community; experiment: z-score of subpopulation abundance vs DMSO median, subpopulation auxotrophic for HU; higher = larger share of this subpopulation than in DMSO controls; details: 10 µM; 24 h; SM minimal medium; subpopulation (auxotrophy): HU
How it was run: as §1

[16] = test system: Saccharomyces cerevisiae BY4741 SeMeCo community; experiment: z-score of subpopulation abundance vs DMSO median, subpopulation auxotrophic for HL; higher = larger share of this subpopulation than in DMSO controls; details: 10 µM; 24 h; SM minimal medium; subpopulation (auxotrophy): HL
How it was run: as §1

Compound	mean cell size [1]	z-score of prototroph abundance [2]	z-score of subpopulation abundance [3]	z-score of subpopulation abundance [4]	z-score of subpopulation abundance [5]	z-score of subpopulation abundance [6]	z-score of subpopulation abundance [7]	z-score of subpopulation abundance [8]	z-score of subpopulation abundance [9]	z-score of subpopulation abundance [10]	z-score of subpopulation abundance [11]	z-score of subpopulation abundance [12]	z-score of subpopulation abundance [13]	z-score of subpopulation abundance [14]	z-score of subpopulation abundance [15]	z-score of subpopulation abundance [16]
Cc1nc2n(c(=O)c1CCN1CCC(c3noc4cc(F)ccc34)CC1)CCCC2 [Risperidone]	12.3 ± 0.18	-0.99	-0.44	0.92	0.47	0.48	0.87	0.19	0.11	1.02	0.14	-0.21	–	–	–	–
Cc1nnc(SCC2=C(C(=O)O)N3C(=O)[C@@H](NC(=O)Cn4cc(Cl)c(=O)c(Cl)c4)[C@H]3SC2)s1 [Cefazedone]	–	0.73	-0.83	-0.61	-0.95	0.02	–	-1.4	-0.49	0.05	-1.02	–	-0.01	-0.24	-0.74	-1.2
COCCCC/C(=N\OCCN)c1ccc(C(F)(F)F)cc1 [Fluvoxamine maleate]	12.3 ± 0.13	0.26	–	-0.64	0.51	-0.09	–	-0.3	–	0.06	0.15	-0.43	-0.51	-0.03	-0.5	-0.26
C[C@@H]1[C@H](O)[C@@H](C)/C=C/C=C/C=C/C=C/C=C/C=C/C=C/[C@H](O[C@@H]2O[C@H](C)[C@@H](O)[C@H](N)[C@@H]2O)C[C@@H]2O[C@](O)(C[C@@H](O)C[C@@H](O)[C@H](O)CC[C@@H](O)C[C@@H](O)CC(=O)O[C@H]1C)C[C@H](O)[C@H]2C(=O)O [Amphotericin B]	–	-19.9	-2.03	–	-0.85	–	29.4	31.3	–	–	29.1	–	-0.38	24.4	10.5	8.48
CC(=O)NO [Acetohydroxamic acid]	12.5 ± 0.15	-0.09	1.33	0.14	0.84	0.32	-0.03	0.42	0.6	0.08	1.04	0.86	-0.68	–	-0.11	0.57
C[C@]12CC[C@@H]3c4ccc(OS(=O)(=O)O)cc4CC[C@H]3[C@@H]1CCC2=O [Estropipate]	12.21 ± 0.12	–	-0.9	-0.96	-0.33	-0.81	0.16	-0.73	-0.64	-0.32	-0.11	-0.39	-0.01	–	-0.17	-0.81
N/C(=N\N=C\c1ccc(Cl)cc1)N/N=C/c1ccc(Cl)cc1 [Robenidine Hydrochoride]	–	-8.77	–	5.77	5.64	11.4	–	0.81	10.4	11.9	7.91	18.1	–	-2.55	-0.45	–
CN(C)CCCN1c2ccccc2CCc2ccc(Cl)cc21 [Clomipramine HCl]	12.55 ± 0.052	-0.93	-0.45	-0.49	–	0.1	–	-0.16	–	–	1.56	1.45	1.4	0.32	0.31	-0.45
CC[C@@H]1/C=C(\C)C[C@H](C)C[C@H](OC)[C@H]2O[C@@](O)(C(=O)C(=O)N3CCCC[C@H]3C(=O)O[C@H](/C(C)=C/[C@@H]3CC[C@@H](O)[C@H](OC)C3)[C@H](C)[C@@H](O)CC1=O)[C@H](C)C[C@@H]2OC [Ascomycin (FK520)]	–	-1.94	0.1	1.96	–	–	0.63	2.5	1.57	2.57	2.23	2.95	-0.06	-0.23	1.75	2.56
CN(Cc1ccc(C(C)(C)C)cc1)Cc1cccc2ccccc12 [Butenafine HCl]	12.2 ± 0.22	1.36	-0.23	-0.76	-0.39	–	-1.21	-0.68	-0.42	–	-0.75	0.01	-1.08	-1.41	–	-0.63
Clc1ccc(C(Cn2ccnc2)OCc2csc3c(Cl)cccc23)c(Cl)c1 (centres undefined) [Sertaconazole nitrate]	12.5 ± 0.29	-8.82	1.38	36.6	-3.39	0.2	–	11.1	28.5	–	2.6	–	0.4	1.93	14.5	16.1
CCn1cc(C(=O)O)c(=O)c2ccc(C)nc21 [Nalidixic acid]	11.87 ± 0.1	1.23	1.23	-0.95	–	-1.62	-1.42	-0.15	–	-1.86	-0.71	-0.59	-0.51	-0.49	-0.52	–
CO[C@H]1C[C@@H]2CC[C@@H](C)[C@@](O)(O2)C(=O)C(=O)N2CCCC[C@H]2C(=O)O[C@H]([C@H](C)C[C@@H]2CC[C@@H](OP(C)(C)=O)[C@H](OC)C2)CC(=O)[C@H](C)/C=C(\C)[C@@H](O)[C@@H](OC)C(=O)[C@H](C)C[C@H](C)/C=C/C=C/C=C/1C [Ridaforolimus (Deforolimus, MK-8669)]	14.2 ± 0.11	-18.3	-0.55	15.9	5.98	20.9	12.7	23.1	–	29.1	11	21.4	3.51	5.01	25.9	13.8
Nc1nc2c(ncn2COCCO)c(=O)[nH]1 [Aciclovir]	–	0.49	1.26	-0.28	–	-0.46	–	-0.88	–	-1.32	0.25	–	–	0.29	–	-0.76
CCC(=O)NS(=O)(=O)c1ccc(-c2c(-c3ccccc3)noc2C)cc1 [Parecoxib]	–	-0.12	0.2	0.1	0.77	–	0.49	0.16	0.22	–	0.13	-0.37	-0.29	-0.15	-0.34	0.12
